Measured values taken from PMC4336329 (PLoS ONE, 2015).
Screen size: about 310,000 compounds; about 14,000 (4.5%) showed an effect of 50% or more. Effects have a minus sign here. The list comes from a sample in which strong results are over-represented; it also holds similar structures and randomly drawn compounds.

target: human ether-à-go-go-related gene (hERG) potassium channel (human, UniProt Q12809); experiment: primary screen, population patch clamp on CHO cells stably expressing hERG; higher = less effect of the substance
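Further: peak tail current of the secondary pulse compared with the same well before compound.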

human ether-à-go-go-related gene (hERG) potassium channel, sequence (Q12809 whole entry, looked up): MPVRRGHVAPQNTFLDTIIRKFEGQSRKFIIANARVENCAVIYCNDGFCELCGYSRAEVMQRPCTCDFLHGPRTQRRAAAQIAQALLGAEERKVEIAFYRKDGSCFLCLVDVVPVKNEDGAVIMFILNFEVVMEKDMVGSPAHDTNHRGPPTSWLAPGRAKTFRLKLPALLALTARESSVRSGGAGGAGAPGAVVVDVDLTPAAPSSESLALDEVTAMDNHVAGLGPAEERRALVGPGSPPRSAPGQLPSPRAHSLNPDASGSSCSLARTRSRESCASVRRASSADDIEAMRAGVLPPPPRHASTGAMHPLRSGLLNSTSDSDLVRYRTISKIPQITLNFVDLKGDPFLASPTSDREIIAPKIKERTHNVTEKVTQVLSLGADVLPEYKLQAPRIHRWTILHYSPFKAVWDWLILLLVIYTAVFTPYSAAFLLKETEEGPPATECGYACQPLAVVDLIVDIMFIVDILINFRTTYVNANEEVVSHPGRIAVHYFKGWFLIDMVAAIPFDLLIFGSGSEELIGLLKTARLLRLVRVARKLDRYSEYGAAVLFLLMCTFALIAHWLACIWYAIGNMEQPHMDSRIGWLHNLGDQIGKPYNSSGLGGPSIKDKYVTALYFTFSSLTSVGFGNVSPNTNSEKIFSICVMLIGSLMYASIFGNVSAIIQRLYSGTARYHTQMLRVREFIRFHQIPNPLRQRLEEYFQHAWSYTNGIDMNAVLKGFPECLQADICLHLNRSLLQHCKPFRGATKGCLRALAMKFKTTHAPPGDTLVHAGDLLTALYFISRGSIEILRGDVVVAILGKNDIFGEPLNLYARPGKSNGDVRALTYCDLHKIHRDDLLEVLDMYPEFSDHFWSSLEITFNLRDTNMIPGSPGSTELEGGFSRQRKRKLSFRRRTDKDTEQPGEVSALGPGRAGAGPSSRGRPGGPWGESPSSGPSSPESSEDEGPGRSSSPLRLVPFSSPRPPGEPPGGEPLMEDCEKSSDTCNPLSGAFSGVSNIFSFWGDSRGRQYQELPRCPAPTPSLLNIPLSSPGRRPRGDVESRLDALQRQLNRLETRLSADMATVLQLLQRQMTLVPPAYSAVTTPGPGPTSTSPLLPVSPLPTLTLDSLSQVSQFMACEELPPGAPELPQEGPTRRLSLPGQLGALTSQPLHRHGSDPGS

| SMILES | hERG current change (%, negative = inhibition) at 10uM |
| --- | --- |
| CC(OC(=O)c1ccc(-c2ccc(O)cc2)cc1)C(=O)NC1CCCCC1C (stereo not shown) | -6.35% |
| Cc1ccc2cc(CCNC(=O)c3cccc([N+](=O)[O-])c3)c(=O)[nH]c2c1 | -20.2% |
| CC(Oc1ccc(Cl)cc1Cl)C(=O)NCCC1=CCCCC1 (stereo not shown) | 4.46% |
| Cc1ccc2c(c1)cc(CN(Cc1ccco1)C(=O)N1CCOCC1)c1nnnn12 | -14.7% |
| Cl.Clc1ccc(COc2cccc(CNCc3ccncc3)c2)cc1 | -59.8% |
| COc1ccc(C(=O)N2CCC(n3nccc3NC(=O)C3CC3)CC2)c(OC)c1OC | 24.7% |
| COc1ccc(/C=C2\C(=O)NC(=O)N(CCC3=CCCCC3)C2=O)c(OC)c1 | 24.6% |
| COCCCNC(=O)Cn1cnc2sc(C)c(S(=O)(=O)N3CC(C)CC(C)C3)c2c1=O (stereo not shown) | -0.637% |
| COc1ccccc1-c1nn(Cc2ccccc2)cc1C(=O)NCC(c1ccco1)N1CCCC1 (stereo not shown) | -64% |
| O=C(NC1CCCN(Cc2ccc(Cl)cc2)C1)c1ccnc(Cl)c1 (stereo not shown) | -38.6% |
| Cc1nnc(N2CCC(C(=O)N3CCCCCC3)CC2)c2nn(-c3ccc(Cl)cc3)c(C)c12 | -65.2% |
| CCCC(=O)N1CCCC(C(=O)c2cccc(OC(C)C)c2)C1 (stereo not shown) | 3.64% |
| O=C(NC1CCN(C(=O)Nc2ccccc2)CC1)C1CCCCC1 | -7.88% |
| CS(=O)(=O)N1CCC(C(=O)Nc2ccc3c(c2)OCO3)CC1 | -7.81% |
| NC(=O)COC(=O)CC(c1ccccc1)c1ccccc1 | 4.16% |
| Cc1ccc(NC(=O)c2ccc(NCCCN3CCC(C)CC3)c([N+](=O)[O-])c2)cc1F.Cl | -8.31% |
| O=C(CCN1CCN(c2ccccc2)CC1)Nc1nccs1 | -9.77% |
| COc1cccc2sc(N(CCCN(C)C)C(=O)CCS(=O)(=O)c3ccccc3)nc12 | -62.7% |
| COc1cc(CNC(C)C)ccc1OCC(=O)Nc1cccc2ccccc12 | -27.2% |
| Cc1ccc2oc(=O)c3cc(C(=O)NCCCN4CCc5ccccc5C4)sc3c2c1 | -6.63% |
| CCOc1ccc(CNCc2ccccc2Cl)cc1.Cl | -55.3% |
| Cc1ccc(C(=O)n2nnc3ccccc32)cc1 | 7.37% |

| SMILES | hERG current change (%, negative = inhibition) at 10uM |
| --- | --- |
| CCC(C)(C)c1ccc(O)cc1 | 6.62% |
| Cn1cc(/C=C(\NC(=O)c2ccccc2Cl)C(=O)NCCN2CCOCC2)c2ccccc21 | -30% |
| COc1ccc(OC)c(NC(=O)CSc2nnc(-c3ccco3)o2)c1 | -15.7% |
| CCOC(=O)C(C)CC(C)C(=O)N1CCOCCN(C(=O)C(C)CC(C)C(=O)OCC)CCOCC1 (stereo not shown) | -9.48% |
| CC(C)CNS(=O)(=O)c1ccc(OCC(=O)NCC2CCCO2)c(Cl)c1 (stereo not shown) | -4.3% |
| O=C(c1cccc(S(=O)(=O)N2CCCCC2)c1)N1CCN(S(=O)(=O)c2ccc(F)cc2)CC1 | -40.6% |
| COc1ccc(CCNCC(=O)Nc2ccc(C(=O)N3CCCCC3)cc2)cc1.O=C(O)C(=O)O | 4.75% |
| O=C(CCn1c(=S)oc2ccccc21)N1CCCCC1 | -7.1% |
| CC(C)Cn1c(N)c(C(=O)CSc2nc3ncc(Cl)cc3[nH]2)c(=O)n(C)c1=O | -0.019% |
| O=C(NCCO)c1nc(C(=O)c2ccccc2)c2ccccc2n1 | 15.9% |
| CN(CC(=O)Nc1ccc(F)cc1)C(=O)COC(=O)C1CCN(c2ccc(C(F)(F)F)cn2)CC1 | -65.5% |
| CCOC(=O)N1CCN(C(=O)c2ccc3c(c2)N(C)C(=O)/C(=C\c2ccc(OCC)c(OC)c2)S3)CC1 | -32.5% |
| O=C(CN1CC[n+]2c(-c3ccccc3)csc21)c1ccc(Br)cc1.[Br-] | -40.6% |
| COc1cc(/C=C/C(=O)c2ccc(Cl)s2)cc(OC)c1O | -74.4% |
| O=C(COc1ccccc1)NCC1(N2CCCCC2)CCCCC1 | -30% |
| O=C(Cn1cncn1)N/N=C/c1cc([N+](=O)[O-])ccc1O | 1.67% |
| CCc1nnc(NC(=O)c2ccc3c(c2)C(=O)N(C(C)(C)C)C3=O)s1 | 7.02% |
| Cn1c(COc2ccccc2)nnc1SCc1nc2ccccc2[nH]1 | -9.92% |
| CCc1noc(C)c1C(=O)N1CCCC(N2CCN(c3ccc(F)cc3)CC2)C1 (stereo not shown) | -27.2% |
| COCCN(CCOC)C(=O)C1CCN(c2ccc(S(=O)(=O)N3CCOCC3)cc2[N+](=O)[O-])CC1 | -35.5% |
| C=CCn1c(SCC(=O)NNC(=S)Nc2ccccc2)nnc1-c1ccccc1 | 15.9% |
| Cn1cccc1-c1cc(C(=O)N/N=C/c2cccc(O)c2)[nH]n1 | -7.31% |

| SMILES | hERG current change (%, negative = inhibition) at 10uM |
| --- | --- |
| Cc1ccc(S(=O)(=O)N2CCN(C(=O)c3c(-c4ccccc4)noc3C)CC2)cc1C | 1.83% |
| Cc1oc(-c2ccc(Cl)cc2)nc1CSCC(=O)NC1CCN(Cc2ccccc2)CC1 | -73.1% |
| Br.C1=C(c2ccccc2)N2CCN=C2S1 | -7.6% |
| OCCC#Cc1ccc(CN2CCN(CCc3ccccc3)C(CCO)C2)cc1 (stereo not shown) | -20.7% |
| Cc1ccccc1S(=O)(=O)Cc1ccc(C(=O)N2CCN(c3ccc(F)cc3)CC2)o1 | -64.3% |
| CC(C)(C)N(Cc1cc2ccccc2[nH]c1=O)C(=O)c1ccco1 | 8.21% |
| CCn1cc(CN2CCC(n3nccc3NC(=O)CCCc3ccccc3)CC2)cn1 | -27.3% |
| CCOC(=O)CC(C)(C)/C(C)=N/Nc1ccc([N+](=O)[O-])cc1[N+](=O)[O-] | -24.5% |
| O=C(Nc1cc(Cl)ccc1-n1cncn1)c1cccc(S(=O)(=O)N2CCOCC2)c1 | -61.9% |
| CCOc1ccccc1NC(=O)Nc1ccc(OC)nc1 | 14.7% |
| CCOC(=O)c1c(NC(=O)c2ccco2)sc2c1CCCC2 | 4.29% |
| CC(C)(C)c1nc2scc(-c3ccc(Br)cc3)c2c(=O)o1 | 7.26% |
| CCSc1nnc(-c2cccnc2)n1Cc1ccco1 | -7.73% |
| CCCCCC(=O)N1CCN(c2ccc(C(C)=O)cc2F)CC1 | -60.9% |
| CCc1ccc2[nH]c(=O)c(C(c3nnnn3CC3CCCO3)N3CCCc4ccccc43)cc2c1 (stereo not shown) | 19.8% |
| Cn1c(-c2ccccc2)cnc1NCc1cccc([N+](=O)[O-])c1 | -72% |
| O=C(O)COc1ccc(Cl)cc1Cl | 7.53% |
| CCNC(=O)NC(=O)CSc1nc2ccccc2n1CC(C)C | -4.02% |
| CC1CCCCC1NC(=O)COn1nnc2ccc(Cl)cc21 (stereo not shown) | -14.3% |
| COc1cc(C(=O)N2CCC(N3CCCCCC3)CC2)cc(OC)c1OC.O=C(O)C(=O)O | -2.57% |
